Beta cell apopt = inhibitors of cytokine-induced beta cell apoptosis, primary screen, luminescence | protection from apoptosis, % (concentration not given with the values) | 300,000 tested, 0.8% active | INS-1E cytokine-induced death, ATP luminescence, 48 h; percent of positive-control rescue, neutral wells zero | AID 435005, 2010;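 active means Every replicate reaches about 75%, or at least half do and their mean reaches it too, limit read from the data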;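 further: 0% = cytokine-treated negative control wells and 100% = positive control rescue; higher means more ATP so stronger rescue from cytokine killing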
697 NFkB inh = inhibitors of PMA/ionomycin-induced NF-kB reporter, 697 cells, primary screen, B-cell NF-kB inhibitor project, cell-based, luminescence, uHTS. 697 B-cell NF-kB luciferase reporter, 16 h. inhibition, % at 4 µM. 330,000 tested, 0.33% active. AID 435022, 2010; in the data active means inhibition above about 35%
Bfl-1 A1 inh = caspase 3/7 activation in MEF A1-2A-BIM cells, primary screen, A1 inhibitor project, cell-based, luminescence, HTS; Caspase-Glo 3/7 luminescence, 3 h; percent of clofoctol response, vehicle zero; caspase activation, % (no concentration beside the values); 330,000 tested, 0.066% active;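 active means over half of replicate activation scores above 10%, or exactly half above 10 with the replicate mean above 10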
Jurkat NFkB inh = inhibitors of induced NF-kB luciferase reporter, primary screen, TCR NF-kB activation inhibitor project, cell-based, luminescence, uHTS; Jurkat, PMA/ionomycin-induced NF-kB luciferase reporter; inhibition, % at 4 µM; 330,000 tested, 0.53% active; AID 435003, 2010; in the data active means inhibition above about 50%
NTR1 agonist = agonists of human NTR1, primary screen, imaging, U2OS cells, beta-arrestin-GFP, high content; activation, % at 20 µM; NTR1-U2OS beta-arrestin-GFP spot imaging, agonist mode; Neurotensin receptor type 1 (Homo sapiens), P30989; 330,000 tested, 0.17% active;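 active means activation at or above 40% of the spot to cytoplasm intensity ratio, with at least 20 cells analyzed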;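 further: 0% = DMSO without peptide and 100% = 100 nM NTR1 peptide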
Target sequence (P30989 whole entry, looked up): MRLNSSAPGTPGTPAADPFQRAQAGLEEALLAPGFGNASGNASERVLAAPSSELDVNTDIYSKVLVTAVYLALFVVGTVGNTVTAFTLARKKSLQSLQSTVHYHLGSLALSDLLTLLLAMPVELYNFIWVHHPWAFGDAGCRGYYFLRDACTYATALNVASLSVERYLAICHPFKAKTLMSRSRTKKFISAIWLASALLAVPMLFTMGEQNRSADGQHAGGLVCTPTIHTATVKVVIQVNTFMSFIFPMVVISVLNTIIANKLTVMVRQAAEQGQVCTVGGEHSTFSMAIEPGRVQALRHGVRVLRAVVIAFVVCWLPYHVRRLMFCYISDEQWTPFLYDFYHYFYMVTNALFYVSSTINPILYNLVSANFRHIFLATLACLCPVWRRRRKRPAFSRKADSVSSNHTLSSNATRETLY
Mdm2 MdmX PPI = inhibitors of human Mdm2-MdmX association, primary screen, cell-based, luminescence, split luciferase, SaOS-2, uHTS; Protein Mdm4 (Homo sapiens) + E3 ubiquitin-protein ligase Mdm2 (Homo sapiens), …; SaOS-2 split-luciferase Mdm2/MdmX complementation; inhibition, % at 8 µM; 330,000 tested, 3% active; AID 485346, 2010;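 active means inhibition of at least 50% at 8 µM in the primary screen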
Mdm2 MdmX conf = Mdm2-MdmX complex disruptors, retested hits, confirmation, luminescence, single concentration | shares compounds with Mdm2 MdmX PPI | Mdm2-MdmX binding, luminescent assay | 10,000 tested, 55% active | inhibition, % at 8 µM | AID 489028, 2010; in the data active means inhibition above about 40%
Full FLuc ctr = full-length luciferase signal inhibition, confirmation, counter-screen for Mdm2/MdmX interaction inhibitor project, cell-based, single concentration, SaOS-2; shares compounds with Mdm2 MdmX PPI; SaOS-2 full-length luciferase counterscreen, luminescence; inhibition, % at 8 µM; 6,200 tested, 77% active; AID 504607, 2011;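 active means mean inhibition at 8 µM reaching about 37%, which flags the compound as non-specific, limit read from the data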;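 further: p53-null SaOS-2 cells with luciferase driven by a doxycycline-inducible promoter; compound on cells about two nights before reading with doxycycline added after day one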
Active calls of the source: *; nt = no result given. Rows were chosen to be rich in hits. Some 3.8% of all compounds tested hit in one or more screens of this group.

SMILES	Beta cell apopt	697 NFkB inh	Bfl-1 A1 inh	Jurkat NFkB inh	NTR1 agonist	Mdm2 MdmX PPI	Mdm2 MdmX conf	Full FLuc ctr
Cc1ccc2c(c1)C1CN(C)CCC1N2C(=O)c1cn(-c2ccccc2)nc1-c1ccccc1 (stereo not given)	13	7	0	4	2	73*	36	76*
Cc1ccc2c(c1)C1CN(C)CCC1N2C(=O)CCCN1C(=O)c2cccc3cccc(c23)C1=O (stereo not given)	3	20	0	2	2	51*	23	nt
NC(N)=Nc1ccc2[nH]c3c(c2c1)C[C@@]1(O)[C@H]2Cc4ccc(O)c5c4[C@@]1(CCN2CC1CC1)C3O5 (stereo not given in full)	nt	18	nt	5	3	11	nt	nt
COC(=O)C1=C(c2ccccc2)C[C@@H]2CC[C@H]1N2C(=O)NCCS(C)=O (stereo not given in full)	-2	10	1	8	-1	22	nt	nt
Cc1ccccc1[N+](=O)[O-]	5	9	0	10	-1	-12	nt	nt
O=C(N/N=C\C1C(=O)NC(=S)N(c2ccccc2)C1=O)c1ccc(O)cc1 (stereo not given)	-2	3	1	8	-1	9	nt	nt
Clc1ccc2c(c1)C(OC1CN3CCC1CC3)c1ccccc1CS2 (stereo not given)	-22	11	0	19	2	64*	39	61*
COC(=O)c1c2[n+](cc3cc(OC)c(OC)cc13)CCc1cc(OC)c(OC)cc1-2	13	14	0	12	-1	15	nt	nt
O=c1c2ccccc2[se]n1-c1ccccc1	nt	12	nt	-11	-2	59*	15	nt
O=c1[nH]c(=O)n(Cc2ccco2)c(O)c1C=NCCCn1ccnc1	-1	0	0	-8	-1	17	nt	nt
CC1CCCC(NC(=O)CNC(=S)N2CC3CC(C2)c2cccc(=O)n2C3)C1C (stereo not given)	-3	3	1	11	1	9	nt	nt
CNc1ccc2oc(C[C@H]3O[C@@]4(CC[C@H]3C)O[C@H]([C@H](C)C(=O)c3ccc[nH]3)[C@H](C)C[C@H]4C)nc2c1C(=O)O	109*	-61	1	23	-4	100*	98*	52*
COc1c2c(cc3c1OCO3)CC[N+](C)=C2	-8	16	1	5	-1	9	nt	nt
Cc1ccc2c(c1)C1CN(C)CCC1N2C(=O)c1ccc(Br)o1 (stereo not given)	3	8	0	-8	-1	17	nt	nt
Cc1cc([N+](=O)[O-])c2ccccc2[n+]1[O-]	115*	13	0	25	6	99*	100*	51*
Cc1ccc2c(c1)C1CN(C)CCC1N2C(=O)Nc1cccc(C(F)(F)F)c1 (stereo not given)	0	26	-1	18	3	55*	37	65*
O=[N+]([O-])[N-][n+]1cnn(Cc2ccc(Cl)cc2)c1	nt	1	-1	10	0	9	nt	nt
CC(=O)c1c(C)n(Cc2ccccc2Cl)c2ccc(O)cc12	-18	-8	0	-8	2	52*	38	110*
C=CCn1c(O)c(C(CC)=NCc2ccc3c(c2)OCO3)c(=O)[nH]c1=O	-9	32	-1	-6	0	55*	5	nt
CC(=O)O[C@@H]1/C=C/[C@](C)(O)C[C@@H](C)C/C=C/[C@H]2[C@H](O)C(C)=C(C)[C@H]3[C@H](Cc4ccccc4)NC(=O)[C@@]123	8	29	0	-6	-2	72*	74*	49*
COc1ccc(-c2nn(CCC#N)cc2C(=O)Nc2cccc([N+](=O)[O-])c2)cc1OC	4	11	0	6	2	7	nt	nt
O=C(COC(=O)Cc1ccccc1)NCCNC(=O)COC(=O)Cc1ccccc1	0	-22	0	-20	0	11	nt	nt
CN1CCCC(C(=O)c2ccc(Cl)cc2)C1 (stereo not given)	1	5	1	-7	-1	-10	nt	nt
CCOC(=O)C1(c2ccccc2)CCN(CCC(=O)Nc2cccc(Br)c2)CC1	nt	-29	nt	-13	11	54*	39	77*
C=C(C=O)CC1CC(O)[C@]2(C)OC3C[C@@H]4OC5C[C@]6(C)O[C@]7(C)CCC8OC9C[C@]%10(C)OC(/C(C)=C\CO)C(O)CC%10OC9CC(C)C8OC7CC6O[C@]5(C)C/C=C\C4OC3CC2O1 (stereo not given in full)	4	4	0	-3	-2	10	nt	nt
SMILES	Beta cell apopt	697 NFkB inh	Bfl-1 A1 inh	Jurkat NFkB inh	NTR1 agonist	Mdm2 MdmX PPI	Mdm2 MdmX conf	Full FLuc ctr
COC(=O)C1=C(c2cc3ccccc3s2)C[C@@H]2CC[C@H]1N2C(=O)N1CCCCC1	4	-16	0	38	-5	52*	57*	40*
CC(C)(C)c1ccc(C(=O)C2CCCN(C3CCC3)C2)cc1 (stereo not given)	0	-10	-1	-3	0	10	nt	nt
C[C@H]1CCC[C@H](O)CCCCCc2cc(O)cc(O)c2C(=O)O1	2	9	0	7	2	30	nt	nt
CC(C)(C)c1ccc(O)c(N=Cc2c(O)ccc3ccccc23)c1	nt	-8	0	14	-1	50*	18	nt
C=CCn1cc(C=C2C(=O)NC(=O)NC2=O)c2ccccc21	-3	-3	1	15	1	17	nt	nt
CCN(CC)c1ccc(CNCCc2ccccc2F)cc1	6	-1	0	15	1	54*	48*	61*
Cc1cc(C)cc(NC(=O)CCNC(=O)N2C[C@H]3C[C@@H](C2)c2cccc(=O)n2C3)c1	nt	17	0	-2	1	-5	nt	nt
Cc1ccc2c(c1)[C@@H]1CN(C)CC[C@@H]1N2C(=O)Nc1cccc(C(F)(F)F)c1	5	23	1	15	-1	52*	20	nt
CCNC(=O)[C@H]1O[C@@H](n2cnc3c(N)ncnc32)[C@H](O)[C@@H]1O	2	14	1	9	5	-19	nt	nt
N#Cc1c(/N=C/c2c(O)n(Cc3ccco3)c(=O)[nH]c2=O)sc2c1CCCC2	0	-20	0	9	0	-21	nt	nt

High-throughput results: PubChem BioAssay, several laboratories
